From PubChem BioAssay AID1159580 (chemical genetic matrix, 2015)
Out of some 5,500 compounds screened, about 2,000 (36%) were called active. About 18% were inconclusive and are not listed. Rule as the data show it: active = normalized growth mostly below about 0.91 (no sharp cut-off); inconclusive = no clear call, values can overlap the other calls; inactive = mostly above about 0.92. The list shows a part of the results.

Test: chemical genetic growth profiling, strain panel (AID 1159580);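 also: tested at 20 µM; growth read once vehicle control cultures reached saturation at 30 °C; 1 = growth at the plate median or of vehicle wells; lower values mean less growth of the strain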
Conditions: S. cerevisiae deletion strains, growth OD

Measured: normalized growth

COc1ccc2c(c1)OCc1c-2oc2cc(OC)ccc12
active: locus YKL160W, strain elf1, active compounds read low 0.748 | locus YKR001C, strain vps1, active compounds read low 0.777 | locus YLL001W, strain dnm1, active compounds read low 0.871 | locus YLR027C, strain aat2, active compounds read low 0.8 | locus YLR039C, strain RIC1, active compounds read low 0.446 | locus YLR221C, strain rsa3, active compounds read low 0.762 | locus YLR258W, strain gsy2, active compounds read low 0.895 | locus YLR262C, strain YPT6 (second series), active compounds read low 0.387 | locus YLR262C, strain YPT6, active compounds read low 0.505 | locus YLR320W, strain mms22, active compounds read low 0.625 | locus YLR342W, strain FKS1, active compounds read low 0.73 | locus YML120C, strain ndi1, active compounds read low 0.842 | locus YMR058W, strain fet3, active compounds read low 0.699 | locus YMR125W, strain sto1, active compounds read low 0.877 | locus YMR205C, strain PFK2, active compounds read low 0.694 | locus YMR231W, strain pep5, active compounds read low 0.912 | locus YNL071W, strain lat1, active compounds read low 0.502 | locus YNL307C, strain MCK1, active compounds read low 0.858 | locus YNL322C, strain KRE1, active compounds read low 0.874 | locus YOR070C, strain gyp1, active compounds read low 0.836 | locus YOR083W, strain WHI5, active compounds read low 0.812 | locus YOR106W, strain vam3, active compounds read low 0.822 | locus YOR184W, strain ser1, active compounds read low 0.821 | locus YOR265W, strain rbl2, active compounds read low 0.928 | locus YOR270C, strain vph1, active compounds read low 0.476 | locus YOR290C, strain snf2, active compounds read low 0.834 | locus YPL051W, strain arl3, active compounds read low 0.677 | locus YPL078C, strain atp4, active compounds read low 0.764 | locus YPL240C, strain hsp82, active compounds read low 0.915
inactive: locus YJR075W, strain HOC1, active compounds read low 0.898 | locus YKL009W, strain mrt4, active compounds read low 1.02 | locus YKL068W, active compounds read low 1.01 | locus YKL085W, strain MDH1 (second series), active compounds read low 0.984 | locus YKL085W, strain MDH1, active compounds read low 0.984 | locus YKL190W, strain CNB1, active compounds read low 1 | locus YKR026C, strain gcn3, active compounds read low 0.988 | locus YKR091W, strain srl3, active compounds read low 0.987 | locus YLL041C, strain sdh2, active compounds read low 0.972 | locus YLR058C, strain SHM2, active compounds read low 0.936 | locus YLR102C, strain apc9, active compounds read low 1.01 | locus YLR113W, strain HOG1, active compounds read low 0.928 | locus YLR268W, strain sec22, active compounds read low 0.966 | locus YLR330W, strain CHS5, active compounds read low 0.929 | locus YLR342W, strain FKS1 (second series), active compounds read low 0.796 | locus YLR357W, strain rsc2, active compounds read low 0.909 | locus YLR370C, strain arc18, active compounds read low 0.94 | locus YLR371W, strain rom2, active compounds read low 1.01 | locus YLR384C, strain iki3, active compounds read low 1.01 | locus YLR418C, strain cdc73, active compounds read low 0.901 | locus YML016C, strain PPZ1, active compounds read low 0.978 | locus YML032C, strain rad52, active compounds read low 0.959 | locus YML124C, strain tub3, active compounds read low 1.01 | locus YMR078C, strain ctf18, active compounds read low 1.01 | locus YMR129W, active compounds read low 0.985 | locus YMR223W, strain ubp8, active compounds read low 1.01 | locus YMR263W, strain SAP30, active compounds read low 0.954 | locus YMR307W, strain GAS1, active compounds read low 1 | locus YNL067W, strain RPL9B, active compounds read low 0.92 | locus YNL153C, strain GIM3, active compounds read low 0.968 | locus YNL183C, strain NPR1, active compounds read low 0.888 | locus YNL209W, strain ssb2, active compounds read low 0.965 | locus YNL233W, strain BNI4, active compounds read low 0.9 | locus YNL248C, strain rpa49, active compounds read low 0.894 | locus YNL250W, strain rad50, active compounds read low 1.03 | locus YNL271C, strain bni1, active compounds read low 1.01 | locus YNL298W, strain CLA4, active compounds read low 1.03 | locus YNL322C, strain KRE1 (second series), active compounds read low 0.955 | locus YNR049C, strain mso1, active compounds read low 1 | locus YNR052C, strain pop2, active compounds read low 1.02 | locus YOL012C, strain htz1 0.977 | locus YOL147C, strain pex11, active compounds read low 1.01 | locus YOR001W, strain rrp6, active compounds read low 0.896 | locus YOR061W, strain CKA2, active compounds read low 1 | locus YOR069W, strain VPS5, active compounds read low 0.956 | locus YOR080W, strain dia2, active compounds read low 1 | locus YOR136W, strain idh2, active compounds read low 1 | locus YOR144C, strain elg1, active compounds read low 0.991 | locus YOR231W, strain MKK1, active compounds read low 0.938 | locus YOR316C, strain cot1, active compounds read low 1.02 | locus YPL106C, strain sse1, active compounds read low 0.969 | locus YPL256C, strain CLN2, active compounds read low 0.95 | locus YPR119W, strain clb2, active compounds read low 0.998 | locus YPR141C, strain kar3, active compounds read low 1.03 | locus YPR163C, strain tif3, active compounds read low 1 | locus YPR167C, strain met16, active compounds read low 0.992 | strain wtn01, active compounds read low 0.983
